Measured values published in the supplement of paper PMC13380429.
Values without a mark were called inactive.

system: Vero E6 infected with SARS-CoV-2; experiment: inhibition of SARS-CoV-2 cytopathic effect; higher = more antiviral protection, active = above 15; conditions: 1 nM; 48 h

Compound | inhibition of SARS-CoV-2 cytopathic effect
Cc1cnc(Nc2ccc(N3CCN(C)CC3)cc2)nc1Nc1cccc(S(=O)(=O)NC(C)(C)C)c1 | -0.35%
CC[C@H](C)[C@@H]1NC(=O)[C@H](Cc2ccc(O)cc2)NC(=O)[C@@H](N)CSSC[C@@H](C(=O)N2CCC[C@H]2C(=O)N[C@@H](CC(C)C)C(=O)NCC(N)=O)NC(=O)[C@H](CC(N)=O)NC(=O)[C@H](CCC(N)=O)NC1=O [oxytocin] | 5.14%
CCN(C(C)=O)c1cccc(-c2ccnc3c(C#N)cnn23)c1 | -0.78%
CC1Sc2c(C(=O)O)c(=O)c3cc(F)c(N4CCNCC4)cc3n21 (stereo not given) [ulifloxacin] | -1.7%
COc1cc(OC)c(/C=C/S(=O)(=O)Cc2ccc(OC)c(OP(=O)(O)O)c2)c(OC)c1 [briciclib] | 1.41%
Cc1ccc(/C=C2\CNC/C(=C\c3ccc(C)cc3)C2=O)cc1 | -3.15%
CC[C@H](C)C[C@H](C)CCCCCCCCC(=O)N[C@H]1C[C@@H](O)[C@@H](NCCN)NC(=O)[C@@H]2[C@@H](O)CCN2C(=O)[C@H]([C@H](O)CCN)NC(=O)[C@H]([C@H](O)[C@@H](O)c2ccc(O)cc2)NC(=O)[C@@H]2C[C@@H](O)CN2C(=O)[C@H]([C@@H](C)O)NC1=O [caspofungin] | 0.56%
NC(=O)c1ccccc1O [salicylamide] | -0.95%
COc1ccc(-c2nc(C(=O)N3CCN(C)CC3)sc2-c2ccc(OC)cc2)cc1 | -2.34%
O=C(NC(=O)c1c(F)cccc1F)Nc1cc(Cl)c(OC(F)(F)C(F)C(F)(F)F)cc1Cl (stereo not given) [lufenuron] | 1.67%
Cc1onc(-c2ccccc2)c1-c1ccc(S(N)(=O)=O)cc1 [valdecoxib] | 0.48%
O=C(O)CNC(=O)c1ccccc1 [hippuric-acid] | -0.58%
CC(=O)c1ccc2c(c1)N(CCCN1CCC(CCO)CC1)c1ccccc1S2 [piperacetazine] | 4.15%
Cn1c(=O)c(F)c(Nc2ccc(I)cc2F)c2c(=O)n(C[C@@H](O)CO)cnc21 | -3.03%
CC(C)Oc1ccc(-c2nc(-c3cccc4c3CC[C@H]4NCCC(=O)O)no2)cc1C#N | -2.71%
CCOc1nc2cccc(C(=O)OC(C)OC(=O)OC3CCCCC3)c2n1Cc1ccc(-c2ccccc2-c2nn[nH]n2)cc1 (stereo not given) [candesartan-cilexetil] | -0.98%
CC(C)(C)CC(C)(C)c1ccc(OCCOCC[N+](C)(C)Cc2ccccc2)cc1 [benzethonium] | -8.35%
COc1ccc(NC(=O)c2ccc(-c3ccc(-c4noc(C)n4)cc3C)cc2)cc1OCCN(C)C | -0.44%
CCCn1cnc2c1c(=O)n(CCCCC(C)=O)c(=O)n2C [propentofylline] | 0.84%
Cc1cc(C)c(CNC(=O)c2cc(-c3ccc(CN4CCOCC4)cc3)cc3c2cnn3C2CCCC2)c(=O)[nH]1 | -0.23%

Compound | inhibition of SARS-CoV-2 cytopathic effect
CC(C)CN(C[C@@H](O)[C@H](Cc1ccccc1)NC(=O)O[C@H]1CCOC1)S(=O)(=O)c1ccc(N)cc1 [amprenavir] | -0.22%
CN(C)CCCCSC(=N)N | -2.5%
Cc1cccc(C)c1NC(=O)c1ccccc1C(=O)O [ftaxilide] | -0.49%
O=C(/C=C/c1ccc2c(c1)OCO2)N1CCCCC1 [ilepcimide] | 0.84%
Oc1ccc(Nc2nc(-c3ccc(Cl)cc3)cs2)cc1 | 0.33%
N#Cc1cc2c(OCC(O)CN3CCN(C(c4ccccc4)c4ccccc4)CC3)cccc2[nH]1 (stereo not given) | 0.5%
CC[C@H]1[C@@H](O)[C@@H]2[C@H](CC[C@]3(C)[C@@H]([C@H](C)CCC(=O)O)CC[C@@H]23)[C@@]2(C)CC[C@@H](O)C[C@@H]12 [obeticholic-acid] | 0.365%
O=C(COc1ccc(Cl)cc1)N1CCN(Cc2ccc3c(c2)OCO3)CC1 [fipexide] | -0.21%
CCC(CC)COC(=O)[C@H](C)N[P@](=O)(OC[C@H]1O[C@@](C#N)(c2ccc3c(N)ncnn23)[C@H](O)[C@@H]1O)Oc1ccccc1 [Remdesivir] | -0.54%
N=C(N)NC(=N)Nc1ccccc1 [1-phenylbiguanide] | -1.07%
Cc1ccc2c(c1)[C@]13CCCC[C@@H]1[C@H](C2)N(C)CC3 [dimemorfan] | 0%
Oc1ccc([C@H]2COc3cc(O)ccc3C2)cc1 [equol] | -2.73%
Nc1ccc(S(=O)(=O)NC(=O)c2ccccc2)cc1 [sulfabenzamide] | -2.34%
NC(=O)N/N=C/c1ccc(Oc2ccc(F)cc2)cc1 | -1.46%
CC(=O)N[C@@H](Cc1c[nH]c2ccccc12)C(=O)OCc1cc(C(F)(F)F)cc(C(F)(F)F)c1 | 0.3%
COc1cc(OC)nc(O[C@H](C(=O)O)C(OC)(c2ccccc2)c2ccccc2)n1 [darusentan] | 0.26%
C[N+](C)(C)CCCCCC[N+](C)(C)C [hexamethonium] | -0.33%
COC(=O)C1=C(C#N)NC(C)=C(C(=O)OC(C)C)C1c1cccc([N+](=O)[O-])c1 (stereo not given) [nilvadipine] | -1.91%
CC(=O)N(CC(O)CN(C(C)=O)c1c(I)c(C(=O)NCC(O)CO)c(I)c(C(=O)NCC(O)CO)c1I)c1c(I)c(C(=O)NCC(O)CO)c(I)c(C(=O)NCC(O)CO)c1I (stereo not given) [iodixanol] | -1.14%
CN(C)CCCNC(=O)c1ccc(-c2cc(O)c3ncccc3c2)cc1 | -1.74%
